High-throughput results as filed in PubChem BioAssay.
The full list was thinned out, with hits kept by preference.
Tgondii IFNg = T. gondii growth inhibition with IFN-gamma, primary screen, cell-based | Toxoplasma gondii growth in IFN-gamma-treated host cells; active compounds read low | activity change, negative = inhibition, % (test concentration not listed) | 3.8% of 69,000 active; in the data active = activity change below about -70%, passing the limit was not always enough;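 also: host cells are HeLa cells infected with Toxoplasma gondii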
* = called active by the depositor; ! = not confirmed by another sample.

SMILES	Tgondii IFNg
COc1ccc(COc2cc3oc(=O)c4cc(C(C)O)ccc4c3cc2OC)cc1 (stereo not drawn)	-6
Cc1nc(C)c(C(=O)N2CC(C(=O)N3CCCCCC3)C2)o1	-5
COc1ccccc1NC(=O)CCCCCN1C(=O)c2cccc3cccc(c23)C1=O	20
Cc1ccc(CN2CCC3C(C[C@@H](CN(C)C)N3C)C2)s1 (stereo partly drawn)	-1
CCN1c2ccccc2-n2cccc2C12CCN(C(=O)Nc1cccc(Cl)c1C)CC2	-39
CCOC(=O)c1ccc(N2CCCCC2)c(NS(=O)(=O)c2ccc(C)cc2)c1	-100*
C[C@@H]1CN(c2c(F)c(F)c3c(=O)c(C(=O)O)cn(C4CC4)c3c2F)C[C@H](C)N1	3
Cc1nc(-c2cccc(F)c2)sc1CCNC(=O)c1ccc(Br)cc1	-50
COc1ccc(C[C@H](NC(=O)[C@H](C)NC(=O)CN2CCOCC2)C(=O)N[C@@H](Cc2ccccc2)C(=O)[C@]2(C)CO2)cc1	-74*
COCC(=O)N1C[C@H]2CNC[C@@]2(C(=O)N2CCC(Cn3cccn3)CC2)C1	-52
Cc1cccc(Cn2c(CN3CCC(C(=O)N4CCCC4)CC3)cc3ccccc32)c1	5
COc1cc(CNC(=O)C2(C)CCN(C(=O)c3ccccc3F)CC2)cc(OC)c1	17
Cc1ccc(Nc2cccc3ccccc23)cc1	-119*
CCOC(=O)c1c(C)oc2cc(Br)c(OC(C)C(=O)OCC)cc12 (stereo not drawn)	-10
CCc1ccc(S(=O)(=O)N2CCc3nc(-c4ccc(OC)cc4)sc3C2)cc1	-15
Cc1[nH]c2c(C)ccc(C)c2c1CC(=O)Nc1cccc(Cn2cncn2)c1	7
CSc1sc(C2=NNC(O)(C(F)(F)F)C2)c2c1C(=O)CCC2(C)C (stereo not drawn)	-96*
Cn1cc(C(CNC(=O)Nc2cccc(Br)c2)c2cccnc2)c2ccccc21 (stereo not drawn)	-59
CS(=O)(=O)c1ccc(CN2CCCCC2c2cccc(F)c2)cc1 (stereo not drawn)	7
COCCn1cc2c(n1)C(CNC(=O)c1cnccn1)OCC2 (stereo not drawn)	-7
Cc1ccc2cccc(N3C(=O)Nc4ccccc4N3O)c2n1	181
CO[C@H]1CN(C)C(=O)c2cc(NC(=O)Nc3cccc(Cl)c3)ccc2OC[C@@H](C)N(C(=O)Nc2c(C)noc2C)C[C@@H]1C	79
CCn1cnc2sc(C(=O)NCc3nc(Cc4ccccc4)no3)c(C)c2c1=O	-10
COc1ccc2[nH]c(=O)c(CNc3c(C)cc[nH]c3=O)cc2c1	139
Cc1ccc(S(=O)(=O)Nc2ccc3c(c2)C(=O)N([C@@H](C)CO)C[C@H](C)[C@@H](CN(C)Cc2ccc(C(F)(F)F)cc2)O3)cc1	-60
SMILES	Tgondii IFNg
CCc1ccccc1NS(=O)(=O)c1cc2c3c(c1)CCN3C(=O)CC2	-52
Cc1ccccc1N1CC2(CCCCN2CC2CC2)CC1=O (stereo not drawn)	-9
CC1CCN(c2ncnc3c2cnn3CC(=O)NCCCc2ccccc2)CC1	110
CCC(C)NC(=O)Cn1c(=O)cc(-c2nc(C3CC3)no2)c2ccccc21 (stereo not drawn)	-29
CCn1c(-c2cc(NC(=O)c3cncc(Br)c3)n[nH]2)cc2cc(OC)ccc21	37
CN(C)C(=O)CN1CCC2(CCCN2Cc2cnn(C)c2)CC1	-55
c1ccc(CNc2ncc(CN3CCC4(CCOCC4)CC3)cn2)cc1	83
CC(=O)N1CCCc2sc(C(=O)C(C)C)nc21	146
COc1ccc(CN2C(=O)N(CC(C)C)C3(CCN(Cc4cccc5ncccc45)CC3)C2=O)cc1	8
Cc1ccc2[nH]c3c(c2c1)CCNC3=O	-93*
CC(C)CN1C(=O)CC2C1CCN2c1cnccn1 (stereo not drawn)	43
CCCC(NC(=O)Cc1c(C)oc2c1C(=O)CC(C)(C)C2)c1cccs1 (stereo not drawn)	10
CCC(CC)C(=O)N(Cc1nc2sc(C)c(C)c2c(=O)[nH]1)C1CCCC1	-26
CCOc1ccccc1C(=O)Nc1ccc(-c2nc(Cn3cc(C)cn3)c(C)o2)cc1	-45
Cc1ccc(CNc2nc(-c3ccc(Cl)cc3)nc3ccccc23)cc1	-73
Cc1ccc(C2c3[nH]c4ccccc4c3CCN2C(=O)c2cccs2)cc1 (stereo not drawn)	-64
FC(F)(F)c1ccc(N2CCN(Cc3cc(Cl)cc4c3OCOC4)CC2)nc1	-85*
CC1(C)C(=O)C=C[C@@]2(C)C1CC(=O)[C@]1(C)C2CC[C@@]2(C)[C@H](c3ccoc3)OC(=O)[C@H]3O[C@]321 (stereo partly drawn)	25
COCCc1noc(-c2ccc(-c3cccc(C(C)OC)c3)nc2)n1 (stereo not drawn)	7
C=CCN1C(=O)CCCC12CCN(C(=O)c1ccc(C)cc1)CC2	-31
CN1CCN(c2cc(C(F)(F)F)ccn2)CC1C(=O)O (stereo not drawn)	-4
O=C(/C=C/c1ccccc1)c1ccccc1	28
CC(C)CN(CC(C)C)C(=O)c1cc2cccnc2n(Cc2ccccc2)c1=O	-4
OCCNc1ccc(-c2ccc(F)cc2Cl)nn1	24
Clc1cccc(-c2nnc(-c3nc(NCCC4=CCCCC4)c4ccccc4n3)o2)c1	-83*
SMILES	Tgondii IFNg
CC(=O)O[C@@]12CO[C@@H]1C[C@H](O)[C@@]1(C)C(=O)[C@H](O)C3=C(C)[C@@H](OC(=O)[C@H](O)[C@@H](NC(=O)OC(C)(C)C)c4ccccc4)C[C@@](O)([C@@H](OC(=O)c4ccccc4)[C@H]21)C3(C)C	-72*!
CC1CCCCN1S(=O)(=O)c1ccc2c(c1)CCC(=O)N2CC(=O)Nc1ccccc1 (stereo not drawn)	-23
CCc1nc(SCC(=O)N2c3ccccc3Sc3ccccc32)c2ccccc2n1	-82*
CCN(Cc1nc(COC)no1)C(=O)c1ccc(F)cc1OC	6
C[C@H](CO)N1C[C@H](C)[C@@H](CN(C)C(=O)NC2CCCCC2)Oc2c(NC(=O)c3cnccn3)cccc2C1=O	6
O=C(CO)N1CC[C@H]2[C@H]1CC(=O)N2c1ccsc1	86
Cc1ccc(NC(=O)c2c(O)c3cccnc3n(-c3cccc(F)c3)c2=O)c(C)c1	-33
CN(Cc1ccc(-c2ccccc2)cc1)Cc1cc(C2CCNCC2)nn1C	-32
O=C(c1cc(F)ccc1F)C1CCCN(Cc2cccc(C(F)(F)F)c2)C1 (stereo not drawn)	-26
O=C(C[C@H]1CC[C@H]2NC[C@H](O)COC[C@@H]2O1)Nc1nccs1	14
c1ccc(-n2cc(CN3CCN(c4ncnc5ccccc45)CC3)cn2)cc1	-53
Cc1c(C(=O)N2CC(C)CC(C)C2)oc2ccc3c(c12)C(=O)CC1(CCCCC1)O3 (stereo not drawn)	-51
Clc1ccc(-n2ncc3c(NC4CCCCCCCCCCC4)ncnc32)cc1	11
CCCN(C)C[C@H]1Oc2cc(/C=C/c3ccccc3)ccc2S(=O)(=O)N([C@H](C)CO)C[C@H]1C	-92*
COc1cccc(-n2c(=O)c(C(=O)NCc3cc(F)cc(F)c3)c(O)c3cccnc32)c1	-101*
CCCCN(C)C(=O)c1cc(-c2cnc(N3CCOCC3)nc2)cn1CC1CC1	-67
Cc1ncc(-c2ccncc2C)c(C2CCC(CNC(=O)c3oc(C)nc3C)CC2)n1 (stereo not drawn)	-32
O=c1c2c([nH]c3ccc(Br)cc13)CCCC2	-94*
O=C(Nc1cnn(-c2ncncc2N2CCCCC2)c1)C1CCCCC1	-80*
CCC(CC)C(=O)N1CCCn2cnc(CN3CCCC3=O)c2C1	2
COc1ccc(-c2nc(Cc3noc(-c4ccccc4)n3)c(C)o2)cc1	-21
CC(C)CC(=O)N1C[C@H]2OCCN(c3ncc(F)cn3)[C@H]2C1	-38
Cc1ccc(C)c(-c2nc(CSc3nc4c(=O)[nH]cnc4n3C)c(C)o2)c1	0
OCCCCn1cnc(-c2ccccc2)c1-c1ccc2cccc(Cl)c2n1	-88*
